Data on 40 molecules can be found in PubChem BioAssay (EPA / NIEHS).

SMILES strings stand for the structures. Calls of active or inactive are those of the source. The calls were made as follows: active = hit-call score of the fitted dose curve at least 0.9, where 1 is the maximum; inactive = score below 0.9.

This assay is described as follows: ATG_CMV_CIS: Attagene CIS-FACTORIAL HepG2 Assay for human CMV (Internal Marker) (AID 2282928).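 Also: endpoint acts as a background internal control marker rather than a target.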 As to conditions: HepG2 CMV promoter reporter, transcription factor profiling; actives raise or lower the signal. Here is the method: ATG_CIS is a cell-based, multiplexed-readout assay that uses HepG2, a human liver cell line, with measurements taken at 24 hours after chemical dosing in a 24-well plate.ATG_CMV_CIS is one of 52 assay component(s) measured or calculated from the ATG_CIS assay. It is designed to make measurements of mRNA induction, a form of inducible reporter, as detected with fluorescence intensity signals by Reverse transcription polymerase chain reaction (RT-PCR) and Capillary electrophoresis technology.Data from the assay component ATG_CMV_CIS was analyzed into 1 assay endpoint. This assay endpoint, ATG_CMV_CIS, was analyzed with bidirectional fitting relative to DMSO as the negative control and baseline of activity. Using a type of inducible reporter, measures of mRNA for gain or loss-of-signal activity can be used to understand the background control at the transcription factor-level as they relate to the gene . Furthermore, this assay endpoint can be referred to as a secondary readout, because this assay has produced multiple assay endpoints where this one serves a background control function. To generalize the intended target to other relatable targets, this assay endpoint is annotated to the background measurement intended target family, where the subfamily is internal marker.
Human liver HepG2 cells are transiently transfected with multiple reporter transcription units (MRTUs) in 6-well plates using FuGene 6 reagent (Roche; 3 ml FuGene/1 mg DNA). The MRTU constructs are regulated by a cis-regulating element (promoter). […] A major difference between the CIS and TRANS system is that in CIS activities of endogenous TFs are measured, whereas the TRANS assay evaluates changes in activities of exogenous, chimeric NR-Gal4 proteins. […] At the end of 24 hour incubation, total RNA was isolated using TriZol reagent (Invitrogen). The isolated RNA is then reverse-transcribed using oligo(dT) primer and Mo-MLV reverse transcriptase (Invitrogen) with DNAse I (Ambion) treatment for 30 min. The one-tenth of the produced cDNA was amplified by PCR using Taq DNA polymerase (Invitrogen) and two reporter sequence-specific primers. The PCR products were fluorescently labeled by primer extension with 6-arboxyfluorescein (6-FAM) 5'-labeled reporter sequence-specific primer (2 min at 95 C, 20 s at 68 C and 10 min at 72 C) and these products were digested with 5U of HpaI (New England Biolabs) for 2h at 37 C. The fragments were purified using Qiaquick PCR columns (Qiagen), analyzed on an ABI 3130xL genetic analyzer (Applied Biosystems) with peak positions identified by using a set of X-rhodamine (ROX)-labeled MapMarker1000 molecular weight standards (BioVentures). The raw capillary electrophoresis data was processed using Attagraph software (Attagene).
As to `Cc1cc(C2(c3cc(C)c(O)cc3C)OS(=O)(=O)c3ccccc32)c(C)cc1O`, the molecule was classed as inactive.
With `CC(C)Oc1ccccc1O`, the molecule was called inactive.
For the molecule `CC(C)c1cccc(O)c1`, the molecule was classed as inactive.
Regarding `COC(=O)OC`, the result was inactive.
As to `CN(C)CCCN`, the molecule was called inactive.
Consider `O=C[C@@H](O)[C@H](O)[C@H](O)CO`, for which the result was inactive.
Regarding `CC(C=O)Cc1ccc(C(C)C)cc1` (stereo not given), the outcome was inactive.
In the case of `CC(=O)OCC=Cc1ccccc1`, the molecule was called inactive.
Regarding `COC(C(=O)O)c1ccccc1` (stereo not given), the molecule was called inactive.
Regarding `C=CC(=O)OCCn1c(=O)n(CCOC(=O)C=C)c(=O)n(CCOC(=O)C=C)c1=O`, the AC50 was 9.12 µM (active).
The same measure, in the same setting: under `Cc1ccc(S)cc1` stands 34.4 µM (active).
For the molecule `C=O`, the outcome was inactive.
Same read-out and setting: under `O=S(=O)(O)NC1CCCCC1` stands “inactive”; under `CCCCNC(=O)NS(=O)(=O)c1ccc(C)cc1`, “inactive”.
Regarding `COC(C)CCO` (stereo not given), the molecule was classed as inactive.
Take `CNCCCC12CCC(c3ccccc31)c1ccccc12`: the AC50 was 11.1 µM (active).
With `O=C(O)c1cccc(C(F)(F)F)c1`, the molecule was called inactive.
The same measure, in the same setting: the same measure for `Clc1ccc(Cl)c(Cl)c1Cl`: “inactive”.
Turning to `CC(C)(Oc1ccc(CCNC(=O)c2ccc(Cl)cc2)cc1)C(=O)O`, the result was inactive.
Regarding `COc1cc2ncnc(Nc3cccc(Cl)c3)c2cc1OC`, the molecule was called inactive.
On the same count and under the same terms, under `C=CC(=O)OCC(O)COc1ccccc1` (stereo not given) stands “inactive”; under `Cc1cccc(C)c1C`, “inactive”.
`CCCCC/C=C/C=C/C=O`: the call was inactive.
Still for that read-out and setting: the same measure for `C=C(C)[C@@H]1CC[C@@H](C)C[C@@H]1O`: “inactive”.
As to `NC(N)=NC(=O)c1nc(Cl)c(N)nc1N`, the outcome was inactive.
For `CC1COc2ccccc2N1C(=O)C(Cl)Cl` (stereo not given), the call was inactive.
As to `N#Cc1nc(Cl)c(Cl)c(Cl)c1Cl`, the AC50 is 7.02 µM (active).
With `N#Cc1ccccc1`, the call was inactive.
Turning to `COc1cc(C)cc(O)c1`, the molecule was classed as inactive.
For `O=c1cc(-c2ccccc2)oc2cc(O)cc(O)c12`, the AC50 was 3.31 µM (active).
On to `C=C(C)C1CCC(C)CC1O` (stereo not given), for which the molecule was classed as inactive.
For the molecule `O=C(O)c1ccc([N+](=O)[O-])cc1`, the result was inactive.
Still for that read-out and setting: the same measure for `CCCCC(CC)COC(=O)/C=C\C(=O)OCC(CC)CCCC` (stereo not given): “inactive”; for `OCC(CO)(CO)COCC(CO)(CO)CO`: “inactive”; for `COc1ccc(NC(=O)CC(C)=O)cc1`: “inactive”.
Still for that read-out and setting: the same measure for `OCCOc1cccc(OCCO)c1`: “inactive”.
On to `CCCCC[Si](OCC)(OCC)OCC`, for which the molecule was classed as inactive.
In the case of `CC(C)(C)C(=O)c1ccccc1`, the molecule was called inactive.
For the molecule `CC(=O)OCCC(C)CC(C)(C)C` (stereo not given), the call was inactive.
As to `O=C(O)c1snc(Cl)c1Cl`, the outcome was inactive.
